# Where “and” joins values, the source holds several entries; their conditions need not be identical. Equal entries are not always repeated. Results filed as inconclusive are left out. Entries that show only a call come without a potency. Where a structure was tested more than once in an assay, its records may differ in their call. Calls of active or inactive are those of the source. Unless noted, calls follow the shape of the dose curve; as a rule, active = well fitted inhibition curve with a large enough effect in the repeat runs (not every such curve was filed as active); inconclusive = weak or mixed curves; inactive = flat fitted curve, though single readings scatter.
# System: not listed separately
# Assay: qHTS assay to identify small molecule agonists of the TGF-beta/Smad signaling pathway (AID 1346859; active = well fitted activation curve with a large enough effect in the signal ratio in the repeat runs, not every such curve was filed as active; the % refers to the signal ratio)
# Settings: SBE-bla HEK293T, TGF-beta/Smad beta-lactamase reporter, 5 h; series mostly up to 76.8 µM
# Procedure, shortened: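 HEK 293T cells stably carrying a beta-lactamase reporter driven by the Smad binding element were seeded overnight, exposed to DMSO-dissolved compounds for 5 hr at 37 C, 5% CO2, then loaded with FRET substrate for 2 hr at room temperature.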
row,Structure (SMILES),outcome
1,CC(C)(C)C(=O)Cl,inactive
2,O=C1C2CC=CCC2C(=O)N1SC(Cl)(Cl)Cl (stereo unspecified),inactive
3,O=C(Cl)C(Cl)Cl,inactive
4,C/C=C/CC#N,inactive
5,S=C=S,inactive
6,O=C1CC(=O)NC(=O)N1,inactive
7,CCN(CCO)CCO,inactive
8,ClC1=C(Cl)C2(Cl)C(CBr)CC1(Cl)C2(Cl)Cl (stereo unspecified),inactive
9,CCOC(=O)c1ncn2c1CN(C)C(=O)c1c(I)cccc1-2,inactive
10,COc1ccccc1OC,inactive
11,c1cncc([C@@H]2CCCCN2)c1,inactive
12,CCOP(=S)(OCC)Oc1ccc(Cl)cc1Cl,inactive
13,CC(Cc1ccccc1)NCCn1cnc2c1c(=O)n(C)c(=O)n2C (stereo unspecified),inactive
14,CC(C)(O)C(Cl)(Cl)Cl,inactive
15,O=C(Cl)CCl,inactive
16,N#CN,inactive
17,CCN(CCO)CCn1c(Cc2ccccc2)nc2c1c(=O)n(C)c(=O)n2C,inactive

row,Structure (SMILES),outcome
1,CC[C@H](N)c1ccccc1,inactive
2,C=CC1(C)OC(=O)N(c2cc(Cl)cc(Cl)c2)C1=O (stereo unspecified),inactive
3,CN=CNc1ccc(C)cc1C,inactive
4,O=C(Cl)C(Cl)(Cl)Cl,inactive
5,CCOC(=O)C(Cl)Cc1cc(-n2nc(C)n(C(F)F)c2=O)c(F)cc1Cl (stereo unspecified),inactive
6,Cc1cc(OC(=O)N(C)C)nn1C(=O)N(C)C,inactive
7,O=C(O)c1c(Cl)ccc2cc(Cl)cnc12,inactive
8,COP(=O)(OC)O/C(C)=C/C(=O)N(C)C,inactive
9,Cn1c(CCCC(=O)O)nc2cc(N(CCCl)CCCl)ccc21,inactive
10,CS(=O)(=O)Cl,inactive
11,CCC(C(N)=O)N1CCCC1=O (stereo unspecified),inactive
12,CN(CCO)CCO,inactive
13,NCCOS(=O)(=O)O,inactive
14,C=CCCC#N,inactive
15,O=C(NC(O)C(Cl)(Cl)Cl)NC(O)C(Cl)(Cl)Cl (stereo unspecified),inactive
16,COc1cccc(C=O)c1,inactive
17,CCC(C)C(C)(COC(N)=O)COC(N)=O (stereo unspecified),inactive

# Molecular target: Thyrotropin-releasing hormone receptor (Homo sapiens) (UniProt P34981)
# Sequence (P34981 whole entry, looked up): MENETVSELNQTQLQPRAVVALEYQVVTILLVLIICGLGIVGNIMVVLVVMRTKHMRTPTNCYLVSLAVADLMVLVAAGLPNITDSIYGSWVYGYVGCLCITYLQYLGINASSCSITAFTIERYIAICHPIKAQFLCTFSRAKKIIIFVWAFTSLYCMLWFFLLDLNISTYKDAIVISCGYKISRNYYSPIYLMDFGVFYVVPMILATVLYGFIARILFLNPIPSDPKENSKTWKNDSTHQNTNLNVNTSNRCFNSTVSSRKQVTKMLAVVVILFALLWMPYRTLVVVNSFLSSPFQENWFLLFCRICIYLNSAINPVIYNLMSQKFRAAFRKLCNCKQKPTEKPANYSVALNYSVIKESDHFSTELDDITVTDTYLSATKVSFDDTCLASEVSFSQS
# Assay: qHTS assay to identify small molecule antagonists of the thyrotropin-releasing hormone receptor (TRHR) signaling pathway (AID 1346877); also: potency is read from the fitted curve at half-maximal effect
# Settings: TRHR-HEK293, TRH-induced calcium fluorescence, antagonist mode; series mostly up to 51.3 µM
# Procedure, shortened: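 Human TRHR in HEK293 cells; inhibition of the intracellular calcium rise triggered by 1 nM TRH was followed by fluorescence over 3 min. Compounds were run at 15 concentrations, three replicates each.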
row,Structure (SMILES),Potency
1,CC(C)(C)C(=O)Cl,inactive
2,O=C1C2CC=CCC2C(=O)N1SC(Cl)(Cl)Cl (stereo unspecified),inactive and 33.3 µM (active)
3,O=C(Cl)C(Cl)Cl,inactive
4,C/C=C/CC#N,inactive
5,S=C=S,inactive
6,O=C1CC(=O)NC(=O)N1,inactive
7,CCN(CCO)CCO,inactive
8,ClC1=C(Cl)C2(Cl)C(CBr)CC1(Cl)C2(Cl)Cl (stereo unspecified),inactive
9,CCOC(=O)c1ncn2c1CN(C)C(=O)c1c(I)cccc1-2,inactive
10,COc1ccccc1OC,inactive
11,c1cncc([C@@H]2CCCCN2)c1,inactive
12,CCOP(=S)(OCC)Oc1ccc(Cl)cc1Cl,inactive
13,CC(Cc1ccccc1)NCCn1cnc2c1c(=O)n(C)c(=O)n2C (stereo unspecified),inactive
14,O=C(Cl)CCl,inactive
15,C=C1C[C@@H]2[C@H](CC[C@]3(C)C(=O)CC[C@@H]23)[C@@]2(C)C=CC(=O)C=C12,inactive
16,N#CN,inactive

row,Structure (SMILES),Potency
1,CCN(CCO)CCn1c(Cc2ccccc2)nc2c1c(=O)n(C)c(=O)n2C,inactive
2,C=CC1(C)OC(=O)N(c2cc(Cl)cc(Cl)c2)C1=O (stereo unspecified),inactive
3,O=C(Cl)C(Cl)(Cl)Cl,inactive
4,CCOC(=O)C(Cl)Cc1cc(-n2nc(C)n(C(F)F)c2=O)c(F)cc1Cl (stereo unspecified),inactive
5,Cc1cc(OC(=O)N(C)C)nn1C(=O)N(C)C,inactive
6,O=C(O)c1c(Cl)ccc2cc(Cl)cnc12,inactive
7,COP(=O)(OC)O/C(C)=C/C(=O)N(C)C,inactive
8,Cn1c(CCCC(=O)O)nc2cc(N(CCCl)CCCl)ccc21,inactive
9,CS(=O)(=O)Cl,inactive
10,CCC(C(N)=O)N1CCCC1=O (stereo unspecified),inactive
11,CN(CCO)CCO,inactive
12,NCCOS(=O)(=O)O,inactive
13,C=CCCC#N,inactive
14,O=C(NC(O)C(Cl)(Cl)Cl)NC(O)C(Cl)(Cl)Cl (stereo unspecified),inactive
15,COc1cccc(C=O)c1,inactive
16,CCC(C)C(C)(COC(N)=O)COC(N)=O (stereo unspecified),inactive

# — PubChem BioAssay (Tox21)
